From PubChem BioAssay
For some of these results: Results with a measured potency or affinity are listed apart. Active and inactive are the calls of the source. Unless noted, no rule for the calls is given here.

What was measured:
[1] = antimalarial activity against Dd2 strain (AID 2302;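 active = growth inhibition above 50% at the single 2 µM test dose, taken to imply half-maximal potency below 2 µM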;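 also: 0% = DMSO untreated growth and 100% = chloroquine plus artemisinin killed control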); details: P. falciparum Dd2 in RBCs, LDH growth readout, 72 h; at 2 µM; stronger effect = higher value
[2] = HepG2 cytotoxicity, primary screen, cytotoxicity control for P. falciparum antimalarial project, cell-based, ATP luminescence (AID 2303;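 active = inhibition above 50%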;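 also: 0% = DMSO wells and 100% = digitonin-killed cells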); details: HepG2 viability, 24-48 h, at 10 µM, stronger effect = higher value
[3] = target: L-lactate dehydrogenase (Plasmodium falciparum (isolate CDC / Honduras)) (UniProt Q27743); assay: PfLDH activity inhibition – cell lysate, 3D7 strain, counter-screen for P. falciparum growth inhibition project (AID 2304);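 also: 0% = vehicle and 100% = reference inhibitor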; details: P. falciparum 3D7 crude extract, LDH APAD/NBT absorbance; at 2 µM; stronger effect = higher value
Chain of L-lactate dehydrogenase (Plasmodium falciparum (isolate CDC / Honduras)) (Q27743 whole entry, looked up): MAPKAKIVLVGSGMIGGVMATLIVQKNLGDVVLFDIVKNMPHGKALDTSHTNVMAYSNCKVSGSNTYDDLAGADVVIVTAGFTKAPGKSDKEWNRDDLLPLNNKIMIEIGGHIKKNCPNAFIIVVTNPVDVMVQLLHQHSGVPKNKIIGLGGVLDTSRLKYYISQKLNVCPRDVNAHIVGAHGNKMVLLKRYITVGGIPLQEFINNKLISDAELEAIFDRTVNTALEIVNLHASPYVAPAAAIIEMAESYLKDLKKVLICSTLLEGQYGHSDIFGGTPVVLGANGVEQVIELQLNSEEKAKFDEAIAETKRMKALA

[4] = inhibition of 3D7 malaria parasite growth – strain 3D7 (AID 2306);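 also: 0% = DMSO wells and 100% = chloroquine plus artemisinin control wells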; details: P. falciparum 3D7 erythrocytic growth, LDH absorbance, 72 h; at 2 µM; stronger effect = higher value
[5] = target: Calcium-dependent protein kinase 1 (Plasmodium falciparum (isolate 3D7)) (UniProt P62344); assay: PfCDPK1 kinase inhibitors, biochemical, TCAMS library (AID 1159585; cut-off not given, nearly all actives have IC50 up to about 0.98 µM;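 also: inhibitors leave more ATP so luminescence rises with inhibition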); details: recombinant PfCDPK1, Kinase-Glo ATP depletion luminescence
Chain of Calcium-dependent protein kinase 1 (Plasmodium falciparum (isolate 3D7)) (P62344 whole entry, looked up): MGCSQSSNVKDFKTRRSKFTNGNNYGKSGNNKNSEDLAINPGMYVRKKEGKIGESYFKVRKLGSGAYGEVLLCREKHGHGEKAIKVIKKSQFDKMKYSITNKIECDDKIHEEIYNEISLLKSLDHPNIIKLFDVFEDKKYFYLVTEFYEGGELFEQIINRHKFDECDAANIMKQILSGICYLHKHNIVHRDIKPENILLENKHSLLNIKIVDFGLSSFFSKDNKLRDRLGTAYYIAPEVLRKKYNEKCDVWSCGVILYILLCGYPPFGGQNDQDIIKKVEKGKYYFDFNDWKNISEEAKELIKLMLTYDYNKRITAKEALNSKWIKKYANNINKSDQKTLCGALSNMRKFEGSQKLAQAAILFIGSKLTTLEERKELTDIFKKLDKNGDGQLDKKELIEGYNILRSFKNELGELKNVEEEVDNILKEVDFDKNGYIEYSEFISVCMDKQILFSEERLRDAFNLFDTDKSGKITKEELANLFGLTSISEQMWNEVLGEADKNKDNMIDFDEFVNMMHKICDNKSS

[6] = target: Plasmodium falciparum protein kinase 6 (PK6, PF3D7_1337100) (UniProt Q8IDW1); assay: PfPK6 kinase inhibitors, biochemical, TCAMS library (AID 1159586); details: recombinant PfPK6, Kinase-Glo ATP depletion luminescence
Chain of Plasmodium falciparum protein kinase 6 (PK6, PF3D7_1337100) (Q8IDW1 1-305): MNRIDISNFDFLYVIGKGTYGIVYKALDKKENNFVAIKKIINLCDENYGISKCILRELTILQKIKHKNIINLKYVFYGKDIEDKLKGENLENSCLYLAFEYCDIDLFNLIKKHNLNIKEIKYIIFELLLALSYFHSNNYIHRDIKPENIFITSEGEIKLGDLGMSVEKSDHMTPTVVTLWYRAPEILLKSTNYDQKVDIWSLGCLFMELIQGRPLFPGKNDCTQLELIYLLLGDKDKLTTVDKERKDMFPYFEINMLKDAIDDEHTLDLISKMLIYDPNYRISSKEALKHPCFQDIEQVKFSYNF

[7] = target: Protein kinase 7 (PK7), Plasmodium falciparum 3D7 (PF3D7_0213400) (UniProt Q7YTF7); assay: inhibition of Plasmodium PK7 catalytic activity – biochemical, TCAMS antimalarial set, Kinase-Glo luminescence (AID 1159587); details: recombinant PfPK7, Kinase-Glo ATP depletion luminescence
Chain of Protein kinase 7 (PK7), Plasmodium falciparum 3D7 (PF3D7_0213400) (Q7YTF7 1-343): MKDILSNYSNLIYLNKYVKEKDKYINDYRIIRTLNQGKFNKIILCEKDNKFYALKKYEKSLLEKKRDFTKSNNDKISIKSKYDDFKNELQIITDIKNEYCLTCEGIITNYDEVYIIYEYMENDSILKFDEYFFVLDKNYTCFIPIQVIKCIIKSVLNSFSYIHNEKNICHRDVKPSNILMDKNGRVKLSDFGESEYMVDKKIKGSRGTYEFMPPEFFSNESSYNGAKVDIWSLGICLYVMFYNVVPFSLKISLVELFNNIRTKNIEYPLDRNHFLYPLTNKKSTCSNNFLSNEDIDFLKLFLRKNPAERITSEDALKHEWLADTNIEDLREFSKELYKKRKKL

[8] = target: Calcium-dependent protein kinase 4 (Plasmodium falciparum (isolate 3D7)) (UniProt Q8IBS5); assay: PfCDPK4 kinase inhibitors, biochemical, TCAMS library (AID 1159588; cut-off not given, nearly all actives have IC50 up to about 0.91 µM); details: recombinant PfCDPK4, Kinase-Glo ATP depletion luminescence
Chain of Calcium-dependent protein kinase 4 (Plasmodium falciparum (isolate 3D7)) (Q8IBS5 whole entry, looked up): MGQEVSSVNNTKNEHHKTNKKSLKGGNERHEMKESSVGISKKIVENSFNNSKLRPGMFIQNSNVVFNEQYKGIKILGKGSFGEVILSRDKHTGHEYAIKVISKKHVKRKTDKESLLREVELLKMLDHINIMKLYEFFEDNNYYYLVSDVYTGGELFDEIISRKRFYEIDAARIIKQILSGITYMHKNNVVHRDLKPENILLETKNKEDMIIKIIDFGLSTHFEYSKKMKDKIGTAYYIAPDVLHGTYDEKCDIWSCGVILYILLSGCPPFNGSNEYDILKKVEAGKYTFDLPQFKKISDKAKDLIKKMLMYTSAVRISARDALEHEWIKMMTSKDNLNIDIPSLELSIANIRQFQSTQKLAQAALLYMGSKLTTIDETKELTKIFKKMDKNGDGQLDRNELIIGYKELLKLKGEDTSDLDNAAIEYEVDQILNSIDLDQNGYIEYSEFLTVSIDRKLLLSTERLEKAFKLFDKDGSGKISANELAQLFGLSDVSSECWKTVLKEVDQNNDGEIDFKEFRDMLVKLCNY

CCN1CCN(CCCNc2c3ccc(Cl)cc3nc3ccc(O)cc23)CC1
inactive: growth inhibition [1] 1% | inhibition [2] 32% | inhibition [3] -3% | outcome [5] | outcome [6] | outcome [7] | outcome [8]
active: growth inhibition [4] 103%

CCN(CCNC(=O)C1CCN(c2cc(-c3cccc(C)c3)ncn2)CC1)Cc1ccccc1
inactive: inhibition [2] 24% | inhibition [3] 2% | outcome [5] | outcome [6] | outcome [7] | outcome [8]
active: growth inhibition [1] 72% | growth inhibition [4] 83%

O=c1cc(NCCCCNCc2ccc(Br)c(Br)c2)[nH]c2ccccc12
inactive: growth inhibition [1] 14% | inhibition [2] 13% | inhibition [3] 2% | outcome [5] | outcome [6] | outcome [7] | outcome [8]
active: growth inhibition [4] 98%

CCc1cccc(-n2c(=O)c3cccnc3n2CC(=O)NCc2ccccc2Cl)c1
inactive: growth inhibition [1] 19% | inhibition [2] 25% | inhibition [3] -8% | outcome [5] | outcome [6] | outcome [7] | outcome [8]
active: growth inhibition [4] 98%

COc1ccc2cc(C=NNc3nc4ccccc4[nH]3)c(Cl)nc2c1
active: growth inhibition [1] 90% | growth inhibition [4] 100%
inactive: inhibition [2] 2% | inhibition [3] -2% | outcome [5] | outcome [6] | outcome [7] | outcome [8]

O=C(Nc1ccc(Cl)cc1C(=O)Nc1ccncc1)c1ccc(Cl)cc1Cl
inactive: inhibition [2] 8% | inhibition [3] -5% | outcome [5] | outcome [6] | outcome [7] | outcome [8]
active: growth inhibition [1] 75% | growth inhibition [4] 99%

C=CC(=O)Nc1ccc(Cl)cc1C(O)c1ccccc1 (stereo not drawn)
inactive: growth inhibition [1] 5% | inhibition [2] -5% | inhibition [3] 0% | outcome [5] | outcome [6] | outcome [7] | outcome [8]
active: growth inhibition [4] 100%

CN(C)c1ccc(OCCCCCCOc2ccccc2)cc1
inactive: inhibition [2] -7% | inhibition [3] -5% | outcome [5] | outcome [6] | outcome [7] | outcome [8]
active: growth inhibition [1] 68% | growth inhibition [4] 85%

CCCOc1cc(OCCC)cc(-c2ccc(C(=O)Nc3ccc4ccc(C)nc4c3)c(=O)[nH]2)c1
active: growth inhibition [1] 76% | growth inhibition [4] 101%
inactive: inhibition [2] 11% | inhibition [3] 5% | outcome [5] | outcome [6] | outcome [7] | outcome [8]

COc1cc(Br)c(S(=O)(=O)n2cc(CN3CCC(N)CC3)c3cc(Cl)ccc32)cc1OC
active: growth inhibition [4] 99%
inactive: growth inhibition [1] 32% | inhibition [2] 27% | inhibition [3] -4% | outcome [5] | outcome [6] | outcome [7] | outcome [8]

Cc1cc(=O)c(-c2ccc(OCc3ccc(OC(F)(F)F)cc3)cc2)c(C)[nH]1
inactive: inhibition [2] 3% | inhibition [3] 3% | outcome [5] | outcome [6] | outcome [7] | outcome [8]
active: growth inhibition [1] 92% | growth inhibition [4] 97%

O=C(NCCc1ccccc1)N(Cc1cccc(-c2ccc(CNCc3ccc4c(c3)OCO4)cc2)c1)C1CCN(Cc2ccccc2)CC1
inactive: inhibition [2] 11% | inhibition [3] -2% | outcome [5] | outcome [6] | outcome [7] | outcome [8]
active: growth inhibition [1] 70% | growth inhibition [4] 94%

CSC1=NC(=Nc2ccccc2C)C2(CCC(C(C)(C)C)CC2)N1c1ccccc1Cl (stereo not drawn)
active: growth inhibition [1] 89% | growth inhibition [4] 96%
inactive: inhibition [2] 3% | inhibition [3] 4% | outcome [5] | outcome [6] | outcome [7] | outcome [8]

CCCCC(NCC)c1ccc(OCCOc2ccc(C(CCCC)NCC)cc2)cc1 (stereo not drawn)
active: growth inhibition [1] 99% | inhibition [2] 100% | growth inhibition [4] 101%
inactive: inhibition [3] 3% | outcome [5] | outcome [6] | outcome [7] | outcome [8]

CCc1cn(C)c2c(N3CCCC3=O)cc(C(=O)N[C@@H](Cc3ccccc3)[C@H](O)CNC3CCCCC3)cc12
active: growth inhibition [1] 98% | growth inhibition [4] 97%
inactive: inhibition [2] 8% | inhibition [3] -1% | outcome [5] | outcome [6] | outcome [7] | outcome [8]

COc1cc2nc(NCCc3ccccc3)nc(NCc3ccc(C#N)cc3)c2cc1OC
active: growth inhibition [1] 100% | inhibition [2] 52% | growth inhibition [4] 100%
inactive: inhibition [3] 0% | outcome [5] | outcome [6] | outcome [7] | outcome [8]

Cc1[nH]c(C)c(-c2ccc(-c3cccc(OC(F)(F)F)c3)nc2)c(=O)c1Cl
active: growth inhibition [1] 97% | growth inhibition [4] 98%
inactive: inhibition [2] 30% | inhibition [3] -2% | outcome [5] | outcome [6] | outcome [7] | outcome [8]

CC1(C)CC(NC(=O)NC2CCN(Cc3ccccc3)CC2)CC(C)(CNC(=O)NC2CCN(Cc3ccccc3)CC2)C1 (stereo not drawn)
active: growth inhibition [4] 93%
inactive: growth inhibition [1] 2% | inhibition [2] 10% | inhibition [3] 5% | outcome [5] | outcome [6] | outcome [7] | outcome [8]

c1ccc(COc2ccc(Cn3ccc(-c4ccc(-n5ccnc5)cc4)n3)cc2)cc1 (tested in a mixture with another compound)
inactive: inhibition [2] 2% | inhibition [3] -1% | outcome [5] | outcome [6] | outcome [7] | outcome [8]
active: growth inhibition [1] 67% | growth inhibition [4] 94%

Cc1ccccc1C1CCN(C2CCC(NC(=O)c3cc(-c4ccc(Cl)cc4)cs3)CC2)CC1 (stereo not drawn)
active: growth inhibition [1] 100% | inhibition [2] 99% | growth inhibition [4] 101%
inactive: inhibition [3] -2% | outcome [5] | outcome [6] | outcome [7] | outcome [8]

CC(C)CCN1CCC(Oc2ccc(NC(=O)c3ccc4ncccc4c3)cc2Cl)C1 (stereo not drawn)
inactive: growth inhibition [1] 14% | inhibition [2] 33% | inhibition [3] -4% | outcome [5] | outcome [6] | outcome [7] | outcome [8]
active: growth inhibition [4] 95%

O=C(Nc1ccc(Cl)cn1)c1sc2ccccc2c1O
active: growth inhibition [4] 99%
inactive: growth inhibition [1] 18% | inhibition [2] 2% | inhibition [3] -3% | outcome [5] | outcome [6] | outcome [7] | outcome [8]

Cc1ccc(-c2csc(C)n2)c(C)c1
active: growth inhibition [4] 98%
inactive: growth inhibition [1] -3% | inhibition [2] 12% | inhibition [3] 3% | outcome [5] | outcome [6] | outcome [7] | outcome [8]

CC(C)COc1ccc2ccccc2c1CNCCCCCCNCc1c(OCC(C)C)ccc2ccccc12
active: growth inhibition [1] 95% | inhibition [2] 99% | growth inhibition [4] 90%
inactive: inhibition [3] 2% | outcome [5] | outcome [6] | outcome [7] | outcome [8]

COc1ccc(NC(=O)NC2CCN(CCCCCNC(=O)/C=C/c3ccc(Cl)c(Cl)c3)C2)c(OC)c1 (stereo not drawn)
inactive: growth inhibition [1] 9% | inhibition [2] 24% | inhibition [3] -3% | outcome [5] | outcome [6] | outcome [7] | outcome [8]
active: growth inhibition [4] 96%

N/C(=N/C(=NCCCCCCN=C(/N=C(/N)Nc1ccc(Cl)cc1)N1CCCCC1)N1CCCCC1)Nc1ccc(Cl)cc1
inactive: inhibition [2] -7% | inhibition [3] 0% | outcome [5] | outcome [6] | outcome [7] | outcome [8]
active: growth inhibition [1] 98% | growth inhibition [4] 100%

O=C(/C=C/c1ccc(Cl)c(Cl)c1)NCCCCCN1CCCC(C(=O)Nc2ccc(Cl)cc2)C1 (stereo not drawn)
inactive: growth inhibition [1] -3% | inhibition [2] 35% | inhibition [3] -3% | outcome [5] | outcome [6] | outcome [7] | outcome [8]
active: growth inhibition [4] 98%

COc1ccc2ncc(F)c(CCN3C[C@H](CNCc4cc(F)c5c(c4)NC(=O)CO5)[C@H](O)C3)c2n1
active: growth inhibition [4] 94%
inactive: growth inhibition [1] 23% | inhibition [2] 3% | inhibition [3] -7% | outcome [5] | outcome [6] | outcome [7] | outcome [8]

CCCN1CCC=C(c2cccc(Nc3nccc(Nc4cc(OC)ccc4C)n3)c2)C1
inactive: growth inhibition [1] 35% | inhibition [2] 15% | inhibition [3] -1% | outcome [5] | outcome [6] | outcome [7] | outcome [8]
active: growth inhibition [4] 88%

Fc1ccc2nc(-c3ccc(-c4ccc(CNCc5cnn(-c6ccccc6)n5)cc4)cc3)[nH]c2c1
active: growth inhibition [4] 98%
inactive: growth inhibition [1] 47% | inhibition [2] 41% | inhibition [3] 1% | outcome [5] | outcome [6] | outcome [7] | outcome [8]

COc1cc(CCON2C(N)=NC(N)=NC2(C)C)cc(OC)c1OC
active: growth inhibition [1] 95% | inhibition [2] 59% | growth inhibition [4] 93%
inactive: inhibition [3] -1% | outcome [5] | outcome [6] | outcome [7] | outcome [8]

COc1cccc(CNC[C@@H](O)[C@H](Cc2ccccc2)NC(=O)c2cc(C(C)C)cc(N3CCCC3=O)c2)c1
inactive: inhibition [2] 1% | inhibition [3] -4% | outcome [5] | outcome [6] | outcome [7] | outcome [8]
active: growth inhibition [1] 61% | growth inhibition [4] 95%

COC(=O)C1(NC(=O)c2ccc(-n3nc(C)c(-c4ccccc4)c3N)cc2)CCCC1
inactive: inhibition [2] 9% | inhibition [3] -5% | outcome [5] | outcome [6] | outcome [7] | outcome [8]
active: growth inhibition [1] 81% | growth inhibition [4] 96%

Cc1nc2nc(N)nc(N)c2c(C)c1Cc1ccc(C(F)(F)F)cc1
active: inhibition [2] 57% | growth inhibition [4] 96%
inactive: growth inhibition [1] 22% | inhibition [3] -2% | outcome [5] | outcome [6] | outcome [7] | outcome [8]

Cc1cc(=O)c(-c2ccc(OCCSc3ccc(C(F)(F)F)cn3)cc2)c(C)[nH]1
active: growth inhibition [1] 96% | growth inhibition [4] 97%
inactive: inhibition [2] 2% | inhibition [3] 7% | outcome [5] | outcome [6] | outcome [7] | outcome [8]

CCNc1cc(C(=O)N[C@@H](Cc2ccc(Cl)cc2)[C@H](O)CNC2CCCCC2)cc(N2CCCCS2(=O)=O)c1
inactive: inhibition [2] 6% | inhibition [3] -1% | outcome [5] | outcome [6] | outcome [7] | outcome [8]
active: growth inhibition [1] 99% | growth inhibition [4] 98%

CC(C)C1=CC(=NOS(=O)(=O)c2ccccc2)C=C(C(C)C)C1=O
inactive: inhibition [2] 23% | inhibition [3] -3% | outcome [5] | outcome [6] | outcome [7] | outcome [8]
active: growth inhibition [1] 74% | growth inhibition [4] 92%

Cc1cc(O)c(C(C)C)cc1C1(c2cc(C(C)C)c(O)cc2C)OC(=O)c2ccccc21
inactive: growth inhibition [1] 18% | inhibition [2] 8% | inhibition [3] -3% | outcome [5] | outcome [6] | outcome [7] | outcome [8]
active: growth inhibition [4] 95%

O=C(Nc1ccccc1C(F)(F)F)Nc1nn(Cc2c(F)cccc2Cl)cc1Br
inactive: inhibition [2] -15% | inhibition [3] -8% | outcome [5] | outcome [6] | outcome [7] | outcome [8]
active: growth inhibition [1] 86% | growth inhibition [4] 100%

CC12CN3CC(C)(CN(C1)C3c1cc(Br)ccc1O)C2O (stereo not drawn)
inactive: growth inhibition [1] 2% | inhibition [2] 5% | inhibition [3] -3% | outcome [5] | outcome [6] | outcome [7] | outcome [8]
active: growth inhibition [4] 98%

CCNc1cc(C)nc(Nc2ccc(NC(=O)c3ccccc3)cc2)n1
inactive: inhibition [2] 41% | inhibition [3] -1% | outcome [5] | outcome [6] | outcome [7] | outcome [8]
active: growth inhibition [1] 63% | growth inhibition [4] 102%
